HSF-1 act = HSF-1 activators, primary screen, NIH3T3-HGL cells, MG132 stress, luminescence, single point. NIH3T3-HGL HSF-1 luciferase reporter, 8 h; 100% = twice DMSO control signal. activation, % at 9 µM. 1.7% of 300,000 active. AID 504408, 2011;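 active = mean replicate activation of at least 50% with a set share of replicates each reaching 50%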;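 note: 0% = median of the neutral control wells and 100% = twice that signal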
HSP90 inh = HSP90 inhibitors, primary screen, cell lysate, luminescence. inhibition, % at 5.6 µM. 0.91% of 290,000 active. Rabbit reticulocyte lysate, luciferase refolding luminescence, 3 h;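 active = inhibition above the screen-wide mean plus 3 SD, computed separately per campaign, cut at about 16% in these data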;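 note: 0% = DMSO wells and 100% = 60 µM geldanamycin wells; inhibitors lower the luminescence because luciferase stays unfolded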
DAX1 inh = DAX1 (NR0B1) inhibitors, primary screen, cell-based, HEK293, Gal4-DAX1, luciferase luminescence. HEK293 Gal4-DAX1 luciferase reporter. AID 504766, 2011. 0.99% of 340,000 active. Nuclear receptor subfamily 0 group B member 1 (Homo sapiens), P51843. inhibition, % at 6.75 µM;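 active = inhibition above the mean over all tested compounds plus 3 SD, cut at about 4.2% in these data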;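 note: 0% = DAX1-transfected cells with DMSO and 100% = empty-vector control cells with DMSO; inhibition shows as a rise in luminescence from relieved DAX1 repression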
HSF1 inhib = HSF1 inhibitors in luciferase reporter cells, primary screen, cell-based, NIH3T3, luminescence | NIH3T3-HGL HSE-luciferase, MG132-induced, luminescence 8 h; stronger effect = lower value | activity change, negative = inhibition, % at 7.5 µM (by protocol) | 0.77% of 300,000 active | AID 2098, 2009;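 active = more than half of replicate wells show activity change below -50%, luminescence cut by over half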;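 note: luciferase reports HSF-1 transcriptional activity via heat shock element; 0% = median of DMSO wells and -100% = zero luminescence signal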
AHR activator = AHR activators, primary screen, cell-based, luminescence, luciferase reporter, human; Aryl hydrocarbon receptor (Homo sapiens), P35869; AHR-responsive luciferase reporter cells; activation, % at 5 µM; 2.5% of 320,000 active; AID 2796, 2010; in the data active = activation above about 47%;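 note: 0% = vehicle wells and 100% = reference agonist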
Target sequence (P35869 whole entry, looked up): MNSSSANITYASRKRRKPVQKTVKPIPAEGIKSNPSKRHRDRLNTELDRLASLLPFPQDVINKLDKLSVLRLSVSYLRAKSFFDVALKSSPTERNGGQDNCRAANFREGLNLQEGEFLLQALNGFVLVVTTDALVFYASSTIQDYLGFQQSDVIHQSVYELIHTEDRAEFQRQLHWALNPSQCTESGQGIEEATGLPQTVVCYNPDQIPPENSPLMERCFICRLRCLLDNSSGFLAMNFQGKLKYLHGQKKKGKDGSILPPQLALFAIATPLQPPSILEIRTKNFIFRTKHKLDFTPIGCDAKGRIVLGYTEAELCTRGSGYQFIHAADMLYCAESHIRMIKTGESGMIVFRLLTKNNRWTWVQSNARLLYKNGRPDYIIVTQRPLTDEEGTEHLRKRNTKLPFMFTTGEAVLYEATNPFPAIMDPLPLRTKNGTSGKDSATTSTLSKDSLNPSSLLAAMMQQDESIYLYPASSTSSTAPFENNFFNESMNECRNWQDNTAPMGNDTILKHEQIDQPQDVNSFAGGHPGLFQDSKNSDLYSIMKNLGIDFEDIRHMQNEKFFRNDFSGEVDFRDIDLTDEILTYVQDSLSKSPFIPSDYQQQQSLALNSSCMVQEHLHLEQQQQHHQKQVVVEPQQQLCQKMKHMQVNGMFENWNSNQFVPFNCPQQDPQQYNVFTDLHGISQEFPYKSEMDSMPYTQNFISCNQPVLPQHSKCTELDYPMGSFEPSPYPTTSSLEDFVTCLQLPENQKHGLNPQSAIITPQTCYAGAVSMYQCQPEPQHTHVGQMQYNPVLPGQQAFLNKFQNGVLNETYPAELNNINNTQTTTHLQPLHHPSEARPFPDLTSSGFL
GAA850 FXN act = FXN promoter activators, primary screen, cell-based, luciferase luminescence, HEK293 lucGAA850. HEK293 lucGAA850 FXN promoter luciferase reporter, 24 h; percent of 10 µM SAHA response. activation, % at 6 µM. 0.56% of 360,000 active;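 active = activation above the average of all compounds screened plus 3 SD, cutoff fixed separately per campaign, cut at about 7.5% in these data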;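 note: 0% = DMSO wells and 100% = 10 µM SAHA wells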
HSP90 inh confirm = HSP90 inhibitors, confirmation, cell lysate, luminescence; inhibition, % at 5.9 µM; shares compounds with HSP90 inh; rabbit reticulocyte lysate, luciferase refolding luminescence, 3 h; 64% of 2,300 active; in the data active = inhibition above about 18%;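 note: 0% = vehicle wells and 100% = reference inhibitor wells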
luciferase ctr = firefly luciferase inhibitors, HSP90 counter-screen, confirmation, artefact control for HSP90 inhibitor project, biochemical, luminescence, triplicate | shares compounds with HSP90 inh | purified native firefly luciferase | inhibition, % at 5.9 µM | 48% of 2,300 active | AID 1847, 2009;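 active = inhibition above the mean inhibition of all tested sample wells plus 3 SD, cut at about 10% in these data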;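 note: 0% = DMSO with luciferase and 100% = wells lacking luciferase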
Starred values were filed as active, the others as inactive; ? = inconclusive; nt = not tested or not shown. Only some compounds are listed: those with a hit (about 5.9% of all), similar ones and a draw of the others.

SMILES	HSF-1 act	HSP90 inh	DAX1 inh	HSF1 inhib	AHR activator	GAA850 FXN act	HSP90 inh confirm	luciferase ctr
CCOc1ccc(C(=O)Nc2cc(C)ccn2)cc1	19.4	50.1*	-2.6	-3.3	-16.0	-3.4	74.6*	57.8*
Cc1ccc(C(=O)N[C@H](C(=O)Nc2sccc2C(N)=O)C(C)C)cc1	45.4	-0.4	0.9	9.6	3.6	3.2	nt	nt
COc1cc(OC)cc(C(=O)Nc2cccc3nc(C)ccc23)c1	20.2	0.0	0.1	7.7	nt	0.1	nt	nt
CCOC(=O)c1c(-c2ccc(C)cc2)csc1NC(=O)CCN1CC(C)OC(C)C1 (stereo not given)	-1.9	5.5	-1.8	-3.8	7.1	5.0	nt	nt
S=C(NCCCc1ccccc1)NC1CCCCC1	4.2	-1.0	0.0	3.5	1.9	0.7	nt	nt
CN(C)c1ccc(/C=C2\SC(N3CCCCC3)=NC2=O)cc1	-62.5	45.1*	4.6*	?	23.8	-5.0	55.0*	59.8*
COc1ccccc1Nc1nnc(SCC2CCCCO2)s1 (stereo not given)	21.6	31.7*	-1.3	-0.1	-6.3	-1.3	38.2*	38.6*
O=C(c1cc(-c2ccc(Br)cc2)on1)N1CCOCC1	31.4	18.9*	-0.5	23.3	-4.5	3.4	38.3*	29.1*
O=C(CNC(=O)c1ccc(Cl)cc1)OCC(=O)N1CCCC1	-6.4	18.7*	1.1	2.7	-0.7	-0.3	-4.2	-7.5
Cc1ccc(OCC(=O)Nc2ccc(S(=O)(=O)N3CCOCC3)cc2)c(C)c1	6.7	20.0*	-2.1	2.9	nt	1.1	6.8	2.0
O=C(Nc1ccc(N=Nc2ccccc2)cc1)c1ccc(Cl)cc1Cl	-8.8	-3.0	0.0	0.8	-2.7	5.0	nt	nt
COc1cc(/C=C/[N+](=O)[O-])ccc1OCc1cccc(C(=O)O)c1	-23.1	62.9*	nt	-13.7	nt	nt	50.6*	1.5
Cc1ccc(/C=C/c2nc3ccccc3c(=O)[nH]2)cc1	-18.0	14.1	-0.2	-25.2	9.4	2.9	nt	nt
Cc1ccc(C(=O)Nc2ccc3c(c2)OCO3)cc1	24.5	66.3*	-1.7	8.5	43.2	-3.6	52.0*	38.1*
C(=N\Nc1ccc2ccccc2n1)/c1ccc2c(c1)OCCO2	-85.5	67.7*	-6.6	-80.4*	14.9	-9.0	92.9*	91.5*
COc1ccc2oc(=O)c(C(=O)NCCc3ccc(OC)c(OC)c3)cc2c1	-5.1	-1.4	1.1	-7.6	-0.2	0.2	nt	nt
N#Cc1c(NC(=O)c2nc3ncccn3n2)sc2c1CCCCC2	nt	65.1*	1.3	nt	21.0	-0.2	78.4*	28.4*
CC(C)(C)c1ccc(C(=O)Nc2nnc(SCC(=O)NCC3CCCO3)s2)cc1 (stereo not given)	-28.1	35.6*	-0.9	-18.8	-1.3	2.4	53.9*	45.1*
CC(=O)c1ccc(N(C(=O)CNC(=O)c2ccco2)C(C(=O)NC2CCCC2)c2cccnc2)cc1 (stereo not given)	-10.6	-2.3	0.3	-1.6	-1.1	0.4	nt	nt
N#CCCN(Cc1cccnc1)CN1C(=O)c2ccccc2C1=O	nt	nt	1.3	nt	nt	1.6	nt	nt
O=C(N/N=C/c1cccc(O)c1)c1ccc2c(c1)OCCO2	32.4	48.2*	-1.4	8.7	-4.7	2.7	58.8*	39.0*
Cc1ccc(-c2nc3n(n2)Cc2ccccc2-3)cc1	16.1	21.5*	-3.4	3.6	41.2	-4.7	66.9*	61.1*
O=C(COC(=O)c1ccccc1[N+](=O)[O-])c1ccc(C2CCCCC2)cc1	-26.2	50.6*	-2.4	-31.3	5.5	-5.2	63.1*	79.3*
O=C(CN1C(=O)C(=O)N(Cc2ccccc2)C1=O)c1ccc[nH]1	nt	nt	1.0	nt	0.8	3.0	nt	nt
Cc1cccc(/C=N/NC(=O)c2ccc3c(c2)OCCO3)c1O	8.3	32.1*	-3.1	11.1	-1.1	-5.7	59.4*	51.8*
SMILES	HSF-1 act	HSP90 inh	DAX1 inh	HSF1 inhib	AHR activator	GAA850 FXN act	HSP90 inh confirm	luciferase ctr
COc1ccc(/C=C2\NC(=O)C(C=NCc3ccccc3)=C2O)cc1	25.4	-3.0	0.4	6.9	19.4	0.2	nt	nt
C=COC(=O)CSc1nc(-c2cccs2)ccc1C#N	nt	33.3*	1.7	nt	9.0	0.6	-3.4	-13.4
Cc1ccc(C(=O)Nc2ccc3c(c2)OCCO3)cc1	-6.1	57.8*	-4.2	-3.3	nt	-2.2	74.5*	62.7*
CCOc1ccc(C2CC(c3ccc(CC)cc3)n3nc(N)nc3N2)cc1 (stereo not given)	4.7	-1.8	-3.1	-5.5	4.3	0.0	nt	nt
COc1ccc(C(=O)Nc2nccs2)cc1OC	16.5	-3.8	2.1	6.0	34.9	3.3	nt	nt
CCOc1ccc(S(=O)(=O)/N=C(/Nc2ccc(OC)cc2)c2ccccc2)cc1	13.2	-5.1	0.4	0.7	0.3	1.9	nt	nt
Nc1cccc(-c2nc3ccc(N)cc3s2)c1	1.9	19.6*	-0.3	-5.0	10.1	-3.2	66.1*	52.6*
Cc1nc2c(-c3ccc(F)cc3)cnn2c(N)c1-c1ccc(F)cc1	-62.1	46.5*	4.3*	-56.5*	0.4	-3.7	49.6*	48.8*
O=C(/C=C/c1cccc(Cl)c1)c1nc2ccccc2[nH]1	20.7	3.0	-1.2	6.6	2.8	3.0	nt	nt
O=C(c1cccc(-c2ccccc2F)c1)N1CC[C@@H](N2CCC(O)CC2)[C@H](O)C1	14.5	84.4*	-0.1	7.2	-1.8	0.8	3.9	-3.6
Cc1cc(C)c2c(N)c(C(=O)Nc3nccs3)sc2n1	32.8	29.6*	-3.6	10.8	70.7*	-2.6	62.0*	50.6*
O=C(CSc1cn(CCNC(=O)c2ccc3ccccc3c2)c2ccccc12)NCc1ccco1	-1.1	18.9*	-1.6	-1.8	34.8	0.1	21.8*	-1.1
CCCn1c(C)cc(C(=O)COC(=O)c2cc(S(=O)(=O)NCC(C)C)c(Cl)cc2Cl)c1C	21.4	1.2	-0.2	9.4	13.4	0.1	nt	nt
Cc1cnc(NC(=O)C2COc3ccccc3O2)s1 (stereo not given)	nt	46.4*	-3.1	nt	4.0	-0.8	70.3*	70.5*
Cc1ccc(NC(=O)c2ccc3ncsc3c2)cc1S(=O)(=O)N(C)C	-1.3	18.6*	nt	-5.6	14.9	nt	23.8*	19.6*
Cc1ccc2nc(NC(=O)C3CCCN(S(=O)(=O)c4cccnc4)C3)sc2c1 (stereo not given)	-3.1	-6.4	-2.7	-1.1	6.8	-0.9	nt	nt

From PubChem
